Compounds with a hit are over-represented: about 3.6% of the library has one in this group of screens.
BoNT F protease: BoNT/F light chain protease inhibitors, primary screen, biochemical, flow cytometry, MLPCN library. Multiplex microsphere protease cleavage assay. inhibition, % at 10 µM. hit rate 0.22% among 360,000; in the data active means inhibition above about 35%, passing the limit was not always enough; inconclusive means no clear call, values can overlap the other calls; further: plate controls were buffer without enzyme for full effect and enzyme alone for no effect
MazF activator: activators of E. coli MazEF toxin-antitoxin RNase, primary screen, biochemical, fluorescence, uHTS; Endoribonuclease toxin MazF (Escherichia coli (strain K12)), P0AE70; FAM/BHQ RNA-DNA oligo cleavage fluorescence, 5 h; activation, % at 20 µM; hit rate 0.32% among 350,000; AID 504720, 2011; in the data active means activation above about 50%
Target sequence (P0AE70 whole entry, looked up): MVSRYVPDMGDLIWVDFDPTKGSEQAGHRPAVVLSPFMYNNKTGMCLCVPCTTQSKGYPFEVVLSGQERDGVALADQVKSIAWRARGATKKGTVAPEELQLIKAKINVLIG
Bead autofluor: flagged as autofluorescent in microsphere protease counterscreen. compound autofluorescence counterscreen, microsphere flow cytometry; active compounds read high. fluorescence intensity (test concentration not listed). hit rate 3.1% among 360,000; in the data active means fluorescence intensity above about 16000; inconclusive means no clear call, values can overlap the other calls
BoNT A protease: BoNT/A light chain protease inhibitors, primary screen, biochemical, flow cytometry, MLPCN library; Botulinum neurotoxin type A light chain protease (Clostridium botulinum A str. ATCC 3502); multiplex microsphere protease substrate cleavage; inhibition, % at 10 µM; hit rate 0.17% among 360,000; further: plate controls were buffer without enzyme for full effect and enzyme alone for no effect
Anthrax LF prot: Bacillus anthracis LF protease inhibitors, primary screen, biochemical, multiplex microsphere, MLPCN library | inhibition, % at 10 µM | AID 588501, 2011 | multiplex microsphere protease cleavage assay | hit rate 0.12% among 360,000; further: plate controls were buffer without enzyme for full effect and enzyme alone for no effect
The depositor's hits bear a star; ? = inconclusive; . = no result given. Unless noted, no stated cut-off is given here; in the data, active means inhibition above about 30%; inconclusive means no clear call, values can overlap the other calls; inactive means below that.

SMILES	BoNT F protease	MazF activator	Bead autofluor	BoNT A protease	Anthrax LF prot
O=[N+]([O-])c1cccc(NC(=S)N2CCOCC2)c1	2	10	4222	-1	0
COC(=O)c1cc(NC2c3ncccc3C(=O)N2Cc2ccccc2)cc(C(=O)OC)c1 (centres undefined)	-2	5	16375*	1	2
Oc1ccccc1C(=S)N1CCCCCC1	1	9	19817*	2	-8
O=C(Cn1nnc(-c2cccs2)n1)N1CCc2ccccc2C1	2	-2	21633*	1	-12
O=S(=O)(c1ccc(F)cc1)N1CCN(c2ccccn2)CC1	-6	10	4180	-2	4
CCC(CC)c1nnc(NC(=O)Oc2ccccc2)s1	42*	1	5722	4	7
Cc1cc(Nc2ccccc2Cl)nc(-c2ccccc2O)n1	36*	1	4056	0	3
O=C(Oc1ccc2c(c1)O/C(=C\c1ccncc1)C2=O)c1ccccc1	2	220*	2047	2	-1
Cc1ccc2nc3sc(C(=O)NCc4ccco4)c(N)c3cc2c1	-3	82*	2999	1	-1
Cc1ccccc1S(=O)Cc1ccc(C(=O)N2CCN(C3CCCCC3)CC2)o1 (centres undefined)	-2	1	3910	0	7
Cn1cccc1Cc1nnc(SCC(=O)N2CCN(c3ccccc3)CC2)n1-c1ccc(F)cc1	-3	14	24052*	?	-2
CC(C)(C)OC(=O)N1C(=O)[C@](OC(=O)c2ccccc2)(c2ccc(F)cc2)c2ccccc21	3	.	5463	0	5
CCOC(=O)c1cnn(-c2nc(-c3ccccc3)cs2)c1C(F)(F)F	-1	-15	2798	0	-3
O=C(CO)c1c[nH]c2ccccc12	4	.	5398	0	1
CNC(=O)C[C@@H]1C(=O)N(c2ccc(OC)cc2)CC1(C)C	-8	5	3031	-1	-4
CCOC(=O)C1=C(C)OC(N)=C(C#N)C1c1ccoc1 (centres undefined)	-4	1	16971*	-2	-2
Cc1ccc(NC(=O)C2C3CCCC2C3c2ccccc2)cc1 (centres undefined)	5	-4	2410	0	0
COC(C(=O)Nc1ccnn1C1CCN(Cc2ccccn2)CC1)c1ccccc1 (centres undefined)	-2	-2	5036	-3	-3
COc1ccc(CN2CCN(Cc3ccc(Br)cc3)CC2)c(OC)c1OC	1	2	3718	0	0
Cc1ccc(C(c2nnnn2C(C)(C)C)N2CCC(C)CC2)cc1 (centres undefined)	4	-2	20278*	2	-6
COC(=O)C[C@H]1C[C@@H]2c3cc(NS(=O)(=O)c4ccc(OC)cc4)ccc3O[C@@H]2[C@H](CO)O1	-5	-4	3134	0	-1
Cc1ccc(C)c(-c2cc(C(=O)Nc3sc(C)c(C)c3C(N)=O)c3ccccc3n2)c1	0	6	23000*	?	0
COc1ccccc1/C=N/OCc1ccc(C#N)cc1	6	0	3139	-1	-15
O=C(CSc1ccccn1)N1CCN(c2cccc(Cl)c2)CC1	-6	5	9783	-1	-5
COc1ccc(NC(=O)c2c(C(F)(F)F)nn(C)c2SCc2ccccc2Cl)cc1	-1	5	19414*	2	1
SMILES	BoNT F protease	MazF activator	Bead autofluor	BoNT A protease	Anthrax LF prot
Cc1cccc(-n2nnnc2SCC(=O)NCCN2C(=O)CSC2=O)c1	-1	2	22931*	-1	-2
O=C(CSC(=S)N1CCCCC1)Nc1nc(-c2ccccc2)c(-c2ccccc2)o1	2	3	21247*	1	-10
Cc1ccc(S(=O)(=O)N2CCC(C(=O)NCCCN3CCCCCC3)CC2)cc1	-10	8	24422*	2	-2
CCCOc1ccc(-c2nc(C#N)c(N3CCC(C(N)=O)CC3)o2)cc1	-3	-4	19961*	-2	-4
Cc1ccc(S(=O)(=O)N(C)C[C@H]2Oc3ncc(Br)cc3C(=O)N([C@H](C)CO)C[C@@H]2C)cc1	0	5	3478	0	-2
COc1ccccc1C1=NOC(COc2ccc3c(C)cc(=O)oc3c2)C1 (centres undefined)	44*	5	3715	0	?
O=C(NCC(c1ccco1)N1CCCCC1)c1ccc(S(=O)(=O)Nc2ccccc2)cc1 (centres undefined)	3	-1	?	1	0

Compound activity deposited in PubChem BioAssay by several laboratories.
